In PMC5540273 (PLoS ONE, 2017):

Experiments:
Settings in all cases: concentration: 1 μM, replicates: in singlicate; n = 1
PIK3C2G = tested on: PIK3C2G
PIK3CA = tested on: PIK3CA
PIK3CB = tested on: PIK3CB
PIK3CD = tested on: PIK3CD
PIK3CG = tested on: PIK3CG
PIK4CB = tested on: T1, PIK4CB
T1 construct: gene PI4KB

PIKFYVE = tested on: PIKFYVE
PIM1 = tested on: PIM1
PIM2 = tested on: PIM2
PIM3 = tested on: PIM3
PIP5K1A = tested on: PIP5K1A
PIP5K1C = tested on: PIP5K1C
PIP5K2B = tested on: PIP5K2B
PIP5K2C = tested on: T2, PIP5K2C
T2 construct: gene PIP4K2C

PKAC-alpha = tested on: T3, PKAC-alpha
T3 construct: gene PRKACA

PKAC-beta = tested on: T4, PKAC-beta
T4 construct: gene PRKACB

PKMYT1 = tested on: PKMYT1
PKN1 = tested on: PKN1
PKN2 = tested on: PKN2
PLK1 = tested on: PLK1
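Note: KINOMEscan kinase panel screen.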

SMILES | %Inh (PIK3C2G) [%] | %Inh (PIK3CA) [%] | %Inh (PIK3CB) [%] | %Inh (PIK3CD) [%] | %Inh (PIK3CG) [%] | %Inh (PIK4CB) [%] | %Inh (PIKFYVE) [%] | %Inh (PIM1) [%] | %Inh (PIM2) [%] | %Inh (PIM3) [%] | %Inh (PIP5K1A) [%] | %Inh (PIP5K1C) [%] | %Inh (PIP5K2B) [%] | %Inh (PIP5K2C) [%] | %Inh (PKAC-alpha) [%] | %Inh (PKAC-beta) [%] | %Inh (PKMYT1) [%] | %Inh (PKN1) [%] | %Inh (PKN2) [%] | %Inh (PLK1) [%]
COC(=O)Nc1nc2ccc(Oc3ccc(NC(=O)Nc4cc(C(F)(F)F)ccc4F)cc3)cc2[nH]1.Cl [GW654607] | 0 | 0 | 17 | 0 | 3 | 0 | 0 | 0 | 0 | 0 | 0 | 30 | 34 | 16 | 0 | 6 | 0 | 39 | 16 | 0
N#CC1(c2cccc(C(=O)Nc3cccc(Oc4ccc5nc(NC(=O)C6CC6)sc5n4)c3)c2)CC1 | 0 | 0 | 0 | 0 | 0 | 0 | 0 | 0 | 17 | 7 | 3 | 59 | 0 | 23 | 34 | 0 | 0 | 0 | 0 | 13
COC(=O)Nc1nc2cc(Oc3ccc(NC(=O)Nc4cccc(SC)c4)cc3)ccc2[nH]1.Cl [GW697999] | 85 | 0 | 0 | 0 | 0 | 0 | 0 | 12 | 0 | 0 | 56 | 62 | 20 | 40 | 0 | 4 | 0 | 0 | 0 | 0
Cc1cc(-c2c(-c3ccc(F)cc3)ncn2CCCN2CCOCC2)nc(N)n1 [SB-222517] | 20 | 23 | 0 | 0 | 36 | 46 | 0 | 11 | 26 | 15 | 0 | 0 | 0 | 0 | 26 | 16 | 4 | 0 | 10 | 12
Cl.Cl.NC(CNC(=O)c1cc(Br)c(-c2ccnc3[nH]ccc23)s1)c1ccccc1 (stereo not shown) [GSK1322949] | 0 | 1 | 0 | 0 | 22 | 0 | 0 | 40 | 0 | 34 | 74 | 85 | 86 | 57 | 98.4 | 97.2 | 16 | 14 | 33 | 15
O=C(Nc1n[nH]c2nc(-c3ccccc3)ccc12)C1CC1 [SB-708999] | 9 | 11 | 0 | 41 | 5 | 0 | 28 | 0 | 16 | 0 | 46 | 84 | 12 | 34 | 4 | 0 | 0 | 11 | 0 | 16
CN(c1ccc(NC(=O)N2CCN(CCCN3CCOCC3)CC2)cc1)c1ccnc(Nc2ccc(CS(C)(=O)=O)cc2)n1.Cl [GW830899] | 0 | 0 | 0 | 0 | 0 | 100 | 0 | 16 | 0 | 0 | 0 | 26 | 32 | 55 | 0 | 29 | 25 | 0 | 0 | 3
CC(C)NCC(Cc1ccccc1)NC(=O)c1cc(Br)c(-c2ccnc3[nH]ccc23)s1.Cl.Cl (stereo not shown) [GSK1383281] | 0 | 0 | 0 | 0 | 0 | 0 | 0 | 11 | 0 | 0 | 14 | 49 | 17 | 37 | 99.4 | 99 | 0 | 40 | 57 | 0
c1ccc(Oc2ccc(Nc3ccnc4cc(-c5ccc(CN6CCCCC6)o5)ccc34)cc2)nc1 [GW567143] | 0 | 0 | 0 | 0 | 0 | 0 | 0 | 0 | 0 | 0 | 9 | 47 | 0 | 48 | 2 | 0 | 0 | 0 | 0 | 5
Cn1cc(-c2ccc3c(c2)CCN3C(=O)Cc2cc(F)cc(F)c2F)c2c(N)ncnc21 [GSK2634140] | 0 | 0 | 62 | 0 | 7 | 0 | 0 | 12 | 0 | 0 | 10 | 0 | 13 | 12 | 0 | 4 | 0 | 0 | 0 | 0
CC(C)c1nc(-c2cccc(NS(=O)(=O)c3c(F)cccc3F)c2)c(-c2ccnc(Nc3ccc(N4CCOCC4)nc3)n2)s1.Cl [GSK1723980] | 0 | 0 | 0 | 0 | 0 | 0 | 0 | 0 | 0 | 0 | 0 | 20 | 18 | 85 | 0 | 0 | 0 | 16 | 0 | 0
CN(c1ccc(F)c(NC(=O)c2cccc(OC(C)(C)C#N)c2Cl)c1)c1ccc2nc(NC(=O)C3CC3)sc2n1 | 30 | 0 | 9 | 0 | 5 | 0 | 50 | 0 | 14 | 6 | 34 | 0 | 3 | 0 | 17 | 0 | 4 | 4 | 0 | 0
Cc1cc(-c2ccnc(Nc3cccc(C#N)c3)n2)cc(C)c1O [GSK1440913] | 24 | 1 | 0 | 47 | 67 | 97 | 90 | 0 | 0 | 0 | 11 | 70 | 61 | 94.9 | 3 | 0 | 6 | 0 | 14 | 0
CN1CCN(Cc2ccc(NC(=O)Nc3ccc(N(C)c4ccnc(Nc5ccc(CS(C)(=O)=O)cc5)n4)cc3)cc2)CC1.Cl [GW827654] | 6 | 0 | 16 | 0 | 26 | 30 | 7 | 0 | 0 | 45 | 74 | 0 | 69 | 78 | 0 | 23 | 10 | 41 | 0 | 7
